Unmarked numbers belong to inactive results. Inconclusive results are not listed. Where a call stands in place of a potency, no number is given. Active and inactive are the calls of the source. Unless noted, calls come from the whole dose curve; as a rule, active = well fitted curve in the direction sought with a large enough effect; inconclusive = small, poorly fitted or top-dose-only effect, or another doubt; inactive = no such curve, though single readings can be large; an effect the other way counts as inactive or inconclusive.
How the values were obtained:
[1] = Cytometric Cell-Based qHTS for Inhibitors of the mTORC1 Signaling Pathway in MEF (Tsc2-/-, p53-/-) Cells (AID 2660);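 note: Tsc2 and p53 null MEFs carrying empty vector with compound for 24 h; percent of cells above a phospho-rpS6 to PI ratio cutoff in each well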
Summary of the method: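 Readout: Alexa-488 phospho-rpS6 (Ser235/236) intensity divided by PI intensity, thresholded against 7.5 nM rapamycin wells and reported as % positive cells. PI cell count served as the viability measure. Compound exposure was 24 hrs at 37 degree Celsius.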

[2] = High Content Imaging Cell-Based qHTS for Inhibitors of the mTORC1 Signaling Pathway in MEF (Tsc2-/-, p53-/-) Cells (AID 2666);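 note: percent of cells scored positive for phospho-rpS6 Ser235/236 immunostaining by imaging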
Summary of the method: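 Cells were plated, dosed with compound after 24 hrs, and incubated another 24 hrs at 37 degree Celsius. Fixed cells were immunostained for phospho-rpS6 Ser235/236 and counterstained, and the normalized signal was scored as % active cells against rapamycin and DMSO controls.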

[3] = S16 Schwann cell PMP22 intronic element firefly luciferase assay (AID 624032); note: nearly all actives have a fitted effect of over 30% in size
Summary of the method: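 Luciferase reporter of PMP22 intronic-element expression in stably transfected S16 rat Schwann cells, read by ONE-Glo luminescence after 24 h compound exposure at 37 C. Activity scaled between DMSO (0%) and positive-control PTC124; concentration-effect curves quality-classified.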

[4] = S16 Schwann cell PMP22 intronic element beta-lactamase assay (AID 624044; calls by dose curve; note: nearly all actives have a fitted effect of over 15% in size); conditions: S16 rat Schwann cells, PMP22 element beta-lactamase FRET, 24 h; ratio activity, negative = inhibition: at 38.3 µM (top of the series) unless noted
Summary of the method: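 Rat S16 Schwann cells with beta-Lac driven by a PMP22 intronic element, compound-treated 24 h at 37 °C. LiveBLAzer FRET B/G read: 460 nm normalized to potassium clavulanate vs DMSO; 535 nm FRET as viability; concentration-effect curves classified.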

7G8 = experiment: qHTS profiling for inhibitors of Plasmodium falciparum proliferation (AID 504749); note: nearly all actives have a fitted effect of over 60% in size; note: potency is the fitted concentration of half-maximal effect; conditions: P. falciparum in erythrocytes, SYBR Green DNA, 72 h; series mostly up to 12.8 µM
Summary of the method: (§1)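 Infected RBCs, 0.3% parasitemia/2.5% Hct final; cpd 72 h, 37 C, 5% CO2; lysis buffer with saponin/triton/SYBR Green I, o/n RT dark; FI 485/535; norm. to artemisinin (0.29 uM) and DMSO.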

CP191 = experiment: as above; conditions: P. falciparum in erythrocytes, SYBR Green DNA, 72 h; series mostly up to 28.7 µM
Summary of the method: as §1

CP260 = experiment: as above; conditions: P. falciparum in erythrocytes, SYBR Green DNA, 72 h; series mostly up to 28.7 µM
Summary of the method: as §1

CP262 = experiment: as above; conditions: P. falciparum in erythrocytes, SYBR Green DNA, 72 h; series mostly up to 28.7 µM
Summary of the method: as §1

CP335 = experiment: as above; conditions: P. falciparum in erythrocytes, SYBR Green DNA, 72 h; series mostly up to 12.8 µM
Summary of the method: as §1

ICS = experiment: as above; conditions: P. falciparum in erythrocytes, SYBR Green DNA, 72 h; series mostly up to 28.7 µM
Summary of the method: as §1

TAB109 = experiment: as above; conditions: P. falciparum in erythrocytes, SYBR Green DNA, 72 h; series mostly up to 12.8 µM
Summary of the method: as §1

[5] = S16 Schwann cell viability assay (CellTiter-Glo assay) (AID 624031);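 note: cellular ATP luminescence as a viability measure; nearly all actives have a fitted effect of over 70% in size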
Summary of the method: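 Native S16 rat Schwann cells in DMEM/10% FBS without phenol red were incubated overnight, then exposed to compounds for 24 h at 37 °C/5% CO2. Viability was read as ATP luminescence (CellTiter-Glo), normalized to no-cell wells and DMSO (0%).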

[6] = molecular target: Cytochrome P450 1A2 (Homo sapiens) (UniProt P05177); experiment: p450-cyp1a2 (AID 410; calls by dose curve; note: potency is the fitted concentration of half-maximal effect)
Summary of the method: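 Luminescent readout of luciferin formed from Luciferin-ME by human CYP1A2; data normalized against complete inhibition by 57 uM furafylline. Enzyme 20nM, substrate 100uM at Km, 100mM KPO4 buffer, 60 min reaction at room temperature.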

[7] = molecular target: Glucocorticoid receptor (Homo sapiens) (UniProt P04150); experiment: GR-EFC Redistribution (AID 451; calls by dose curve; note: potency is the fitted concentration of half-maximal effect); conditions: CHO-K1 GR-EFC translocation, beta-gal luminescence, 2 h
Summary of the method: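 Translocation of GR-ED fusion to nuclear EA restores b-gal, read by luminescence after 1 h room-temperature detection. Engineered CHO-K1 biosensor cells, 1,000/well, exposed 2 h at 37 C to titrations up to 46 uM final.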

[8] = molecular target: Mitogen-activated protein kinase 10 (Mus musculus) (UniProt Q61831); experiment: JNK3 AlphaScreen Assay (AID 530; active = well fitted curve in either direction with a large enough effect, not every such curve was filed as active;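 note: kinase came from lysate of stimulated human HepG2 cells; signal reports phosphorylation of biotinylated GST-cJun 1-79 at Ser73 with 10 µM ATP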)
Summary of the method: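 Compound titrations were preincubated 15 minutes at room temperature with substrate, antibody and pre-activated JNK3-containing HepG2 lysate. Reactions were started with 10 uM ATP and stopped with EDTA-containing bead buffer for AlphaScreen detection.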

[9] = molecular target: Cytochrome P450 3A4 (Homo sapiens) (UniProt P08684); experiment: qHTS Assay for Activators of Cytochrome P450 3A4 (AID 885); note: nearly all actives have a fitted effect of over 65% in size
Summary of the method: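 20nM CYP3A4 + 25uM Luciferin-PPXE (=KM), 200mM KPO4; cpd 10 min RT; NADPH regen, 60 min RT; stop w/ detection buffer, 20 min; luminescence. Normalized to 57 uM ketoconazole.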

[10] = qHTS Assay for Identification of Small Molecule Agonists for Thrombopoietin (TPO) Signaling Pathway (AID 917)
Summary of the method: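 Reporter: GpIIb promoter–luciferase in murine Ba/F3 expressing human TPO receptor. Pre-starved of IL-3 overnight; compounds with 26 pM TPO, 24 hrs, 37 C/5% CO2; luminescence read.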

[11] = molecular target: Muscarinic acetylcholine receptor M1 (Rattus norvegicus) (UniProt P08482); experiment: qHTS Assay for Antagonists of Acetylcholine Muscarinic M1 Receptor: Kinetic Measurement of Intracellular Calcium Response (AID 943); note: nearly all actives have a fitted effect of over 75% in size; note: potency is the fitted concentration of half-maximal effect;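 for activity change, negative = inhibition: Fluo-4 calcium signal as peak divided by basal fluorescence over 4 min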
Summary of the method: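 Rat M1-CHO cells, 2000/well, overnight → Fluo-4 no-wash dye with probenecid, 1 h 37C → compound 10 min, room temp → basal read 6 s → carbachol EC80 (100 nM) → 4 min kinetic read; peak/basal.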

[12] = molecular target: Muscarinic acetylcholine receptor M1 (Rattus norvegicus) (UniProt P08482); experiment: qHTS Assay for Antagonists of Acetylcholine Muscarinic M1 Receptor: Measurement of IP-One Response (AID 944); note: nearly all actives have a fitted effect of over 75% in size; note: potency is the fitted concentration of half-maximal effect
Summary of the method: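 M1-CHO (rat), 2000 cells/well, overnight recovery; cpd 10 min; carbachol EC80 (200 nM), 30 min, HEPES buffer + 50 mM LiCl pH 7.4; IP-One HTRF, Ex 337, Em 620/665 nm.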

[13] = NFAT Signaling Pathway (AID 444; active = well fitted curve in either direction with a large enough effect, not every such curve was filed as active;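 note: carbachol stimulus at about its EC50 of 1 µM final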); conditions: Jurkat NFAT-bla M1, carbachol, beta-lactamase ratio, 5 h
Summary of the method: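 Read-out: CCF4 FRET ratio (460 nm/530 nm) after 1 h RT dye loading, used for %activity and AC50 from titration series. Cells: Jurkat NFAT-β-lactamase/M1 line, treated with compound plus 1 uM carbachol for 5 h, 37 °C.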

Chain of Cytochrome P450 3A4 (Homo sapiens) (P08684 whole entry, looked up): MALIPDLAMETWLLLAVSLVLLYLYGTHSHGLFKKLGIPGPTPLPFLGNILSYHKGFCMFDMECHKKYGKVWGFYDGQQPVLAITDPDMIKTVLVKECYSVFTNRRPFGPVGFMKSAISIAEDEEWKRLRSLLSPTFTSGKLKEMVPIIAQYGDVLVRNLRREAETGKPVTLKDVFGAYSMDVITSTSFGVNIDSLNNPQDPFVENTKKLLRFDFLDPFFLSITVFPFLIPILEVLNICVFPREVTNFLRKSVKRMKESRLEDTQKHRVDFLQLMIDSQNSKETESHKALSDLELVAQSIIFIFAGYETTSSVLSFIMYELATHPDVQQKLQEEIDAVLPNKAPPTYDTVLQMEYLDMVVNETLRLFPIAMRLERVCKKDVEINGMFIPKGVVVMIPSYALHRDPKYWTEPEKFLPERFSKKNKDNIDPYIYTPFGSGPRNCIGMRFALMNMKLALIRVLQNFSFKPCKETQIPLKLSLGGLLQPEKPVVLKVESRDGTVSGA
Chain of Glucocorticoid receptor (Homo sapiens) (P04150 whole entry, looked up, the tested form may be a part): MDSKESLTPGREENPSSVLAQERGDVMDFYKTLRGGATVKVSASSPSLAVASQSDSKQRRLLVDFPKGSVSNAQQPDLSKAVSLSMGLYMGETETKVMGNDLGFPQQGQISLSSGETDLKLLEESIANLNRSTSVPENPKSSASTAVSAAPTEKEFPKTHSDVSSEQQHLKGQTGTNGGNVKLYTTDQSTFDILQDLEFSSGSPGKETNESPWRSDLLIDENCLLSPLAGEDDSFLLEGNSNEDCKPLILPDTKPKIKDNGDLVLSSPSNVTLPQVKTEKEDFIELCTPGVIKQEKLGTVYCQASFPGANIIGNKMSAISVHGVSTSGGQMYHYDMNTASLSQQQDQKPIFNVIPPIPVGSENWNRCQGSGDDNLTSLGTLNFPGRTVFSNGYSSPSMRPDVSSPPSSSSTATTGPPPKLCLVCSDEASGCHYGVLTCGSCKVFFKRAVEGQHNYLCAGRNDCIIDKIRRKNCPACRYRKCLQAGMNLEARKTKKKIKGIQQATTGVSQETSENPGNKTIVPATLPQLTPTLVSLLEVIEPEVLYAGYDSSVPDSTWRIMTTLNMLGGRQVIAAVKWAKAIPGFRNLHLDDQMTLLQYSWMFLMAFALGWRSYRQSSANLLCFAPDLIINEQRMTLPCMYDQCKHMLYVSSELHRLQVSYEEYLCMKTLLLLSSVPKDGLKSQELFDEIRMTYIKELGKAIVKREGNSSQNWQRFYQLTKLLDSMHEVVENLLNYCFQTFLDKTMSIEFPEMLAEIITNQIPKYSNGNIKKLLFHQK
Chain of Cytochrome P450 1A2 (Homo sapiens) (P05177 whole entry, looked up): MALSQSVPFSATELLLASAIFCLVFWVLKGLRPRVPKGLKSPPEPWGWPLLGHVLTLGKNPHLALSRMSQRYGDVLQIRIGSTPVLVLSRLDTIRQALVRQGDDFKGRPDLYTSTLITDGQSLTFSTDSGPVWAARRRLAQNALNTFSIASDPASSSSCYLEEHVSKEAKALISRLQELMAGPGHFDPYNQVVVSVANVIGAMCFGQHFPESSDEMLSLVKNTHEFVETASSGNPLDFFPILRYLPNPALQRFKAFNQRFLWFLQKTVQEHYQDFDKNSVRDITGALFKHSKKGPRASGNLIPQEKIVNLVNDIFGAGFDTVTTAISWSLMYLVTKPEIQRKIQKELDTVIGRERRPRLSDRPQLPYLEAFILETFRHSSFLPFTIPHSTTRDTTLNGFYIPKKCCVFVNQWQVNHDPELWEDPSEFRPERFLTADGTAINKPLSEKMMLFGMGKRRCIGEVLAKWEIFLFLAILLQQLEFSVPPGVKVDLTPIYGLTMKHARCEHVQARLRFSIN
Chain of Muscarinic acetylcholine receptor M1 (Rattus norvegicus) (P08482 whole entry, looked up): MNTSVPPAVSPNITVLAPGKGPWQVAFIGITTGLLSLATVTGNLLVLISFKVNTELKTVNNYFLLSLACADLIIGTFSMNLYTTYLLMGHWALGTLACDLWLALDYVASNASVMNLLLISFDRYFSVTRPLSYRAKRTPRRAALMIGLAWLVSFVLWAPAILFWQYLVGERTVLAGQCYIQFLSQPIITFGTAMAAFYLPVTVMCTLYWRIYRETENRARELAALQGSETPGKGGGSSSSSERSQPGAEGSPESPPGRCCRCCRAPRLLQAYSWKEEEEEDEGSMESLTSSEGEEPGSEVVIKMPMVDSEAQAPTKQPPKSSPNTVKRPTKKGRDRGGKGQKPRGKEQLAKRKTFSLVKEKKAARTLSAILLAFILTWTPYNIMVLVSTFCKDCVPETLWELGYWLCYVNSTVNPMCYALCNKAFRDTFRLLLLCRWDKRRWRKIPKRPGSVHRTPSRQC

Question: Which results are given for `C[C@H]1C2Cc3ccc(O)cc3[C@]1(C)CCN2CC1CC1`?
Answer: outcome [1]: inactive; Potency [2]: inactive

Question: With `CC12CCC3C(CCC4=C(O)C(=O)CCC43C)C1CCC2=O` (stereo not drawn) as the compound, how does the outcome [1] read?
Answer: inactive

Question: And the Potency [2]?
Answer: inactive

Question: For `CC(C)(O)C1C2OC(=O)C1[C@]1(O)C[C@H]3O[C@]34C(=O)O[C@H]2[C@]14C` (stereo partly drawn) (tested in a mixture with another compound), which Potency [3] is on record?
Answer: inactive

Question: And the Potency [4]?
Answer: inactive

Question: And the Potency (7G8)?
Answer: inactive

Question: And the Potency (CP191)?
Answer: inactive

Question: And the Potency (CP260)?
Answer: inactive

Question: What about the Potency (CP262) of the same compound?
Answer: inactive

Question: And the Potency (CP335)?
Answer: inactive

Question: What about the Potency (ICS) of the same compound?
Answer: inactive

Question: What about the Potency (TAB109) of the same compound?
Answer: inactive

Question: For `CCN(CC)C(=O)N[C@@H]1C[C@@H]2c3cccc4[nH]cc(c34)C[C@H]2N(C)C1`, which Potency [5] is on record?
Answer: inactive

Question: And the Potency [3]?
Answer: inactive

Question: And the Potency [4]?
Answer: inactive

Question: What about the Potency (7G8) of the same compound?
Answer: 4.47 µM (active)

Question: For `COc1cc(C=C(C#N)C#N)cc(O)c1O`, which Potency [6] is on record?
Answer: 12.6 µM (active)

Question: What about the Potency [7] of the same compound?
Answer: > 46 µM

Question: And the outcome [8]?
Answer: inactive

Question: What about the Potency [9] of the same compound?
Answer: inactive

Question: And the outcome [10]?
Answer: inactive

Question: And the Potency [11]?
Answer: inactive

Question: With `NCC#Cc1ccccc1` as the compound, how does the Potency [6] read?
Answer: 3.16 µM (active)

Question: What about the outcome [8] of the same compound?
Answer: inactive

Question: And the Potency [9]?
Answer: inactive

Question: What about the Potency [12] of the same compound?
Answer: inactive

Question: Which Potency [9] does the source give for `CCC1/C=C/C=CCC(C)C(O)[C@@](C)(O)C(=O)C(C)C(O)C(C)C(=O)C(C)C(O)C(C)C=CC(=O)O[C@H]2C(C)C(CC1)O[C@]1(CCC(C)C(CC(C)O)O1)C2C` (stereo partly drawn) here?
Answer: inactive

Question: With `CC[C@@H](CO)NC(=O)[C@H]1C=C2c3cccc4c3c(cn4C)C[C@H]2N(C)C1` as the compound, how does the Potency [6] read?
Answer: 15.8 µM (active)

Question: With `CCCCN1C2CCC1CC(OC(c1ccc(F)cc1)c1ccc(F)cc1)C2` (stereo not drawn) as the compound, how does the Potency [11] read?
Answer: 0.398 µM (active)

Question: And the Potency [12]?
Answer: 2.24 µM (active)

Question: For `CCCN(CCC)C(=O)Cc1c(-c2ccc(Cl)cc2)nc2c(Cl)cc(Cl)cn12`, which Potency [6] is on record?
Answer: inactive

Question: What about the activity change, negative = inhibition ([13]; at 38 µM (top of the series)) of the same compound?
Answer: 7.25%

Question: What about the Potency [7] of the same compound?
Answer: > 46 µM

Question: What about the Potency [9] of the same compound?
Answer: inactive

Question: What about the outcome [10] of the same compound?
Answer: inactive

Question: And the Potency [11]?
Answer: inactive

Question: And the Potency [12]?
Answer: inactive

Question: For `C#CCN(C)C(C)Cc1ccccc1` (stereo not drawn), which activity change, negative = inhibition ([13]; at 17.2 µM (top of the series)) is on record?
Answer: -4.45%

Question: For `NNCc1cccc(O)c1`, which activity change, negative = inhibition ([13]; at 38 µM (top of the series)) is on record?
Answer: -15.7%

Question: What about the Potency [7] of the same compound?
Answer: > 46 µM

Question: What about the outcome [8] of the same compound?
Answer: inactive

Question: And the outcome [10]?
Answer: inactive

Question: With `CCCC[N+]1(C)C2CC(OC(=O)C(CO)c3ccccc3)CC1C1OC12` (stereo not drawn) as the compound, how does the Potency [5] read?
Answer: inactive

Question: And the Potency [3]?
Answer: inactive

Question: What about the Potency [4] of the same compound?
Answer: inactive

Question: What about the Potency (7G8) of the same compound?
Answer: inactive

Question: And the Potency (CP191)?
Answer: inactive

Question: What about the Potency (CP260) of the same compound?
Answer: inactive

Question: And the Potency (CP262)?
Answer: inactive

Question: What about the Potency (CP335) of the same compound?
Answer: inactive

Question: And the Potency (ICS)?
Answer: inactive

Question: What about the Potency (TAB109) of the same compound?
Answer: inactive

Question: Which results are given for `Oc1ccc2c3c1O[C@H]1[C@@H](O)CC[C@@]4(O)C(C2)N(CC2CCC2)CCC314` (stereo partly drawn)?
Answer: Potency [5]: inactive; Potency [4]: inactive; Potency (CP191): inactive; Potency (CP260): inactive; Potency (CP335): inactive; Potency (ICS): inactive; Potency (TAB109): inactive

Question: Which activity change, negative = inhibition ([13]; at 17.2 µM (top of the series)) does the source give for `C[C@H]1OC[C@@H](C[N+](C)(C)C)O1` here?
Answer: 147% [activator] (active)

Question: What about the outcome [8] of the same compound?
Answer: inactive

Question: What about the outcome [10] of the same compound?
Answer: inactive

Question: What about the Potency [11] of the same compound?
Answer: inactive

Question: And the Potency [12]?
Answer: inactive

Question: For `CNC(C)[C@@H](O)c1ccc(O)cc1` (stereo partly drawn), which Potency [5] is on record?
Answer: inactive

Question: And the Potency [3]?
Answer: inactive

Question: What about the Potency (7G8) of the same compound?
Answer: inactive

Question: And the Potency (CP191)?
Answer: inactive

Question: And the Potency (CP260)?
Answer: inactive

Question: And the Potency (CP262)?
Answer: inactive

Question: What about the Potency (CP335) of the same compound?
Answer: inactive

Question: And the Potency (ICS)?
Answer: inactive
